# In PubChem BioAssay AID463173 (ICCB-Longwood Screening Facility, Harvard Medical School, 2010):
# Hit rate of the full screen: of about 52,000 compounds, about 4,300 (8.3%) were called active. Shown is part of a subset that was picked to be rich in actives. A number with no mark means an inactive call. No stated cut-off is given here; in the data, active means survival mostly below about 52% (no sharp cut-off); inactive means mostly above about 56%.
# System: DeltatarO mutant
# Assay: growth inhibition of S. aureus wild type versus tarO mutant, primary screen, teichoic acid synthesis inhibitors, RN4220, OD600 (AID 463173)
# Conditions: OD600, 18 h, stronger effect = lower value, screened at 18.75 µg/mL (by protocol)
row,SMILES,survival
1,CC(C)(SC1CC(=O)N(c2ccccc2)C1=O)C(N)C(=O)O (centres undefined),98%
2,CC1=C(c2ccc(Cl)cc2)S(=O)(=O)N=C1N1CCN(c2cccc(C)c2)C(C)C1 (centres undefined),89%
3,Cc1csc(N(C)C(=O)CSc2nnc(COc3cccc4ccccc34)o2)n1,56%
4,Cc1ccc2nc(/C(C#N)=C/c3ccc(-c4cccc(Cl)c4)o3)[nH]c2c1,6% (active)
5,CCC(=O)Nc1cccc(NC(=O)c2cccs2)c1,72%
6,CCC(=O)Nc1ccc(-c2nc3ncccc3o2)cc1C,73%
7,Cc1ccsc1CN(C(=O)COc1ccc(Cl)cc1)C1CCS(=O)(=O)C1 (centres undefined),86%
8,Cc1oc2c(c1C(=O)NCCO)CCCC2,85%
9,COc1cc(OC)cc(C(=O)Nc2cccc(-c3cn4ccsc4n3)c2)c1,6% (active)
10,COc1ccc(N2CCN(C(=O)c3cccn3-c3nnc(N4CCCC4)s3)CC2)cc1,101%
11,Cc1cccc(C(=O)n2nc(-c3cccnc3)nc2NCc2ccc(F)cc2)c1,54%
12,CCC(OC(=O)CN1C(=O)c2ccccc2C1=O)C(=O)NC1CCCC1 (centres undefined),83%
13,COc1cccc(C(=O)NC(=O)Nc2ccc(-n3nc(C(F)(F)F)cc3C(F)(F)F)cc2)c1,81%
14,Cc1cc(C)cc(NC(=O)c2cc(S(=O)(=O)NCCC3=CCCCC3)ccc2F)c1,67%
15,CCOC(=O)c1ccccc1NC(=O)N1CCOc2ccc(Cl)cc21,99%
16,Cc1ccc(NC(=O)c2ccco2)nc1,108%
17,C=C(C)Cn1c(=O)c2c(nc3n2CCN3c2cc(C)cc(C)c2)n(C)c1=O,81%
18,Cc1cccc(NC(=O)c2c(NC(=O)c3ccccc3)sc3c2CCCC3)c1,61%
19,CCOc1ccccc1NC(=O)CCc1nc(-c2cccc(C)c2)no1,73%
20,CC(=O)c1ccc(NC(=O)COc2ccccc2-c2nc(C(C)C)no2)cc1,55% (active)
21,Cc1ccc(NC(=O)c2c(C)nc3sc(C(=O)Nc4ccc(F)cc4)c(N)c3c2-c2ccc(C)o2)c(C)c1,60%
22,O=C(C1CCN(S(=O)(=O)c2ccc3c(c2)OCCO3)CC1)N1CCN(c2nc3ccccc3s2)CC1,109%
23,Cc1ccc(C(=O)c2oc3ccccc3c2NC(=O)c2cc(=O)c3ccccc3o2)cc1,57%
24,CCn1cc(C(=O)Nc2cccc(Cl)c2)c2cc(OC)c(OC)cc2c1=O,46% (active)

row,SMILES,survival
1,COC(=O)c1ccc(NC(=O)CSc2n[nH]c(-c3ccccc3)n2)cc1,88%
2,CC(C)(C)c1ccc(OCC(=O)Nc2c(C(=O)c3ccc(F)cc3)oc3ccccc23)cc1,99%
3,COc1ccc(Cc2nc3ccccc3n2Cc2ccccc2C)cc1,-3% (active)
4,CCn1cc(C(=O)OCC(=O)Nc2cccc(C(C)=O)c2)c(=O)c2ccc(C)nc21,84%
5,O=C(Cn1c(=O)c2cccn2c2ccc(F)cc21)N1CCN(c2ccccc2F)CC1,56%
6,O=C(CCn1c(=O)c2sccc2n(Cc2ccc(F)cc2)c1=O)NCc1ccc2c(c1)OCO2,89%
7,CC(=O)N1c2c(cc(Br)cc2S(=O)(=O)Nc2ccc(OC(F)(F)F)cc2)CC1C (centres undefined),66%
8,Cc1ccc(-c2nc3nc(C)cc(N4CCN(c5cccc(C)c5C)CC4)n3n2)cc1,128%
9,CC(C)c1ccc(Nc2c(-c3ccccn3)nc3ccccn23)cc1,-4% (active)
10,Cc1ccc(S(=O)(=O)N2CCN(Cc3ccccc3Cl)CC2)cc1,13% (active)
11,COCCNC(=S)N1CCC(NC(=O)Nc2ccc(F)cc2)CC1,91%
12,COc1ccc(-c2nc3ccccc3o2)cc1N,72%
13,COc1cccc(-n2c(-c3ccco3)nc3c(cnn3-c3ccc(Cl)cc3)c2=O)c1,113%
14,COc1ccc(NC(=O)CSc2c3c(nc4ccc(Cl)cc24)CCCC3)cc1Cl,55%
15,COc1ccccc1C(=O)Nc1nc2nc(C)c(Cc3ccccc3)c(=O)n2[nH]1,111%
16,COc1ccc(CNC(=O)CN(C)S(=O)(=O)c2ccc3[nH]c4c(c3c2)CCCC4)cc1,70%
17,O=C(NCC1CCCO1)Nc1c[nH]c2c(Cl)cccc2c1=O (centres undefined),97%
18,CCN(CC)c1ccc(-n2nc3cc(C)c(NC(C)=O)cc3n2)cc1,92%
19,COC(=O)c1ccc(Cl)cc1NC(=O)Nc1nnc(N(C)C2CCCCC2)s1,81%
20,COc1ccc(NC(=O)[C@@H](c2ccccc2)N2Cc3ccccc3C2=O)cc1OC,62%
21,COc1ccc(OC)c(NC(=O)CSc2c3c(nc4ccccc24)CCCC3)c1,93%
22,N#CC(C#N)=CC1=C(N2CCCC2)CCCC1,89%
23,Cc1cc(NC(=O)CCn2c(=O)c3cccn3c3cccnc32)ccc1Br,102%
24,CCOc1ccc(NC(=O)C(C)n2c(=O)cc(C)c3c(C)nn(-c4ccccc4)c32)cc1 (centres undefined),83%

row,SMILES,survival
1,COc1ccc(OC)c(NC(=O)c2cnn(-c3ccc(C)cc3)c2C2CCNCC2)c1,92%
2,CCn1c2ccccc2c2cc(NC(=O)COc3cc(C)ccc3C)ccc21,29% (active)
3,COc1ccc(C2Sc3ccccc3NC3=C2C(=O)c2ccccc23)c(OC)c1OC (centres undefined),77%
4,Cc1cc(OCC(=O)N2CCC(c3nc4ccccc4s3)CC2)ccc1Cl,23% (active)
5,COc1ccc(C2C=C(c3ccccc3)Nc3nc(NC(C)=O)nn32)cc1 (centres undefined),53%
6,Cc1ccc(CN2CCCn3nc(C(=O)NCCc4ccc(Cl)cc4)cc3C2=O)cc1,71%
7,COc1cccc(NC(=O)CN2C(=O)c3cccnc3Oc3ccc(Cl)cc32)c1,80%
8,CC1=C(c2ccc(C(C)C)cc2)S(=O)(=O)N=C1N1CCC(C(=O)NCc2ccco2)CC1,79%
9,Oc1c(C(c2ccc(Cl)cc2Cl)N2CCCC2)sc2nc(-c3ccco3)nn12 (centres undefined),68%
10,COc1ccc2c(c1)-c1nc(NC(=O)c3cc(Cl)ccc3OC)sc1CC2,69%
11,O=C(NCCCN1CCCC1)c1ccccc1Cl,86%
12,Cc1cccc(Cn2cc(S(=O)(=O)c3cccc(Cl)c3)c(=O)c3cc(F)c(N4CCOCC4)cc32)c1,85%
13,Cc1ccc(C(=O)N2CCc3cc(CNC(=O)COc4ccccc4)ccc32)cc1,89%
14,Cc1ccc(NC(c2cccc(Cl)c2)c2nnc(-c3ccccc3)o2)cc1F (centres undefined),99%
15,CCOC(=O)CC(=O)CSc1nc2ccccc2c(=O)n1CCc1ccccc1,84%
16,COc1ccc(-c2nc3ccccc3s2)cc1NC(=O)c1cc2ccccc2o1,38% (active)
17,CCN(CC)S(=O)(=O)c1ccc2oc(C(=O)N(C)Cc3ccccc3)c(C)c2c1,40% (active)
18,Cc1cc(C)cc(NC(=O)c2cc3c(=O)n(Cc4ccco4)ccc3nc2C)c1,73%
19,COc1cccc2cc(-c3nc(-c4ccc(Cl)cc4)cs3)c(=O)oc12,83%
20,COc1ccc(NC(=O)N2CCOc3ccc(Cl)cc32)cc1,44% (active)
21,COc1cc(C=Nc2ccc3[nH]c(=O)[nH]c3c2)ccc1OC(C)=O,85%
22,CCc1ccc(NC(=O)CSC2=Nc3ccccc3C3=NC(CCC(=O)NCCc4ccccc4)C(=O)N23)cc1 (centres undefined),81%
23,Cc1nn(-c2ccccc2)c(OC(=O)c2ccccc2)c1S(=O)(=O)c1ccccc1,81%
24,CCS(=O)(=O)c1ncc(Cl)c(C(=O)NCc2ccccc2)n1,50%

row,SMILES,survival
1,Cc1ccc(NC(=O)Cn2nnc3sc(-c4ccccc4)cc3c2=O)cc1Cl,52%
2,CCC(C(=O)Nc1cccc(Cl)c1C)n1nc(C)c2sc3ccccc3c2c1=O (centres undefined),72%
3,COc1ccc(C(=O)N2c3ccc(C)cc3C(C)(c3ccccc3)CC2(C)C)cc1 (centres undefined),25% (active)
4,CCOc1ccc(N(Cc2ccccc2)C(=O)c2nc(SC)ncc2Cl)cc1,72%
5,Cc1ccc(NC(=O)c2oc3ccc4c(c3c2C)C(=O)CC(C)(C)O4)c(C)c1,83%
6,CCC(=O)Oc1c(Sc2ccc(Cl)cc2)c(C)nn1C(C)(C)C,78%
7,CC1=C(C(=O)Nc2ccccc2C)C(c2cccnc2)n2nc(SCc3ccccc3F)nc2N1 (centres undefined),60%
8,Cc1ccc(C)c(NC(=O)CCNS(=O)(=O)c2ccc3c(c2)CCCC(=O)N3)c1,-4% (active)
9,Cc1cccc(Cn2nnc3c(=O)[nH]c(C4CCCN(C(=O)c5ccc(C(C)(C)C)cc5)C4)nc32)c1 (centres undefined),18% (active)
10,CC(C)CN1CCc2nc(N3CCN(C)CC3)ncc2C1,83%
11,Oc1ccccc1Nc1nc2ccccc2n2nnnc12,80%
12,COc1ccccc1OCCn1c(NC(=O)c2ccc(Cl)cc2)nc2ccccc21,45% (active)
13,CC(C)Cc1nn2cc(-c3cccc(Br)c3)nc2s1,112%
14,COc1ccc(NC(=O)c2ccc(CN3C(=O)CCn4nc(C)cc43)cc2)c(OC)c1,99%
15,Cc1nc(-c2ccccc2)sc1-c1ccc(SCC(=O)Nc2cccc(C(F)(F)F)c2)nn1,41%
16,COC(=O)c1cc2sccc2n1Cc1ccc(F)cc1Cl,65%
17,Cc1cc(C)cc(NC(=O)Cn2c(-c3cncs3)nc3ccccc32)c1,37% (active)
18,Cc1cc(Cl)ccc1OCC(=O)N1CCC(c2nc3ccccc3s2)CC1,21% (active)
19,O=C1C2C3C=CC(C3)C2C(=O)N1CCCCN1C(=O)C2C3C=CC(C3)C2C1=O (centres undefined),93%
20,O=C(C1CC1)N1CCN(c2nc3ccc(F)cc3s2)CC1,117%
21,Cc1cc(C)n(C(=O)CNC(=O)Cc2ccccc2)n1,89%
22,Cc1cccc(-n2c(=O)c3c(c4cc(C)ccc4n3C)n(CC(=O)Nc3ccc(C)cc3C)c2=O)c1,69%
